Where “and” joins values, the source holds several entries; their conditions need not be identical. Equal values may be shown once. Inconclusive results are not listed. The source holds several records for some structures; these can differ, active in one and inactive in another. Calls of active or inactive are those of the source. Unless noted, the call rests on the fitted dose curve; in most records, active means well fitted curve in the direction sought with a large enough effect; inconclusive means small, poorly fitted or top-dose-only effect, or another doubt; inactive means no such curve, though single readings can be large; an effect the other way counts as inactive or inconclusive.
Legend:
MKL-2 = assay: qHTS assay to identify novel small-molecules to repurpose for Merkel cell carcinoma treatment (AID 1296009); conditions: MCC and control cell lines, CellTiter-Glo viability, 72 h; series mostly up to 46 µM; further: nearly all actives have a fitted effect of over 60% in size; further: potency means the concentration at half of the fitted maximal effect
Outline: (§1)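 Luminescence from CellTiter-Glo, read 10 min after addition at room temperature, reported viability following a 72 hr, 37 degree celsius treatment with NPC or MIPE compounds in titration; values normalized to plate controls.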

UISO = assay: as above; conditions: MCC and control cell lines, CellTiter-Glo viability, 72 h; series mostly up to 46 µM
Outline: as §1

WaGa = assay: as above; conditions: MCC and control cell lines, CellTiter-Glo viability, 72 h; series mostly up to 46 µM
Outline: as §1

C33A = assay: Primary qHTS to identify gynecologic anti-cancer compounds using libraries of approved drugs and bioactive compounds (AID 1345084); conditions: Gynecologic cancer cell panel viability, ATPlite luminescence, 48 h; series mostly up to 57.5 µM; further: nearly all actives have a fitted effect of over 55% in size; further: potency means the concentration at half of the fitted maximal effect
Outline: (§2)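 Measured: luminescence after ATPlite addition (15 min, RT). Exposure: 48 h, 37 C, 5% CO2.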

CAOV3 = assay: as above; conditions: Gynecologic cancer cell panel viability, ATPlite luminescence, 48 h; series mostly up to 57.5 µM
Outline: as §2

CASKI = assay: as above; conditions: Gynecologic cancer cell panel viability, ATPlite luminescence, 48 h; series mostly up to 57.5 µM
Outline: as §2

Es-2 = assay: as above; conditions: Gynecologic cancer cell panel viability, ATPlite luminescence, 48 h; series mostly up to 57.5 µM
Outline: as §2

HeLa = assay: as above; conditions: Gynecologic cancer cell panel viability, ATPlite luminescence, 48 h; series mostly up to 57.5 µM
Outline: as §2

JEG-3 = assay: as above; conditions: Gynecologic cancer cell panel viability, ATPlite luminescence, 48 h; series mostly up to 57.5 µM
Outline: as §2

OV90 = assay: as above; conditions: Gynecologic cancer cell panel viability, ATPlite luminescence, 48 h; series mostly up to 57.5 µM
Outline: as §2

PA-1 = assay: as above; conditions: Gynecologic cancer cell panel viability, ATPlite luminescence, 48 h; series mostly up to 57.5 µM
Outline: as §2

SKOV3 = assay: as above; conditions: Gynecologic cancer cell panel viability, ATPlite luminescence, 48 h; series mostly up to 57.5 µM
Outline: as §2

Tov-21-G = assay: as above; conditions: Gynecologic cancer cell panel viability, ATPlite luminescence, 48 h; series mostly up to 57.5 µM
Outline: as §2

Tov112D = assay: as above; conditions: Gynecologic cancer cell panel viability, ATPlite luminescence, 48 h; series mostly up to 57.5 µM
Outline: as §2

[1] = Drug repurposing screens with cells derived from glioblastoma tumor samples (AID 1345199); conditions: GBM patient neurospheres viability, ATP luminescence, 48 h; further: nearly all actives have a fitted effect of over 40% in size; further: potency means the concentration at half of the fitted maximal effect; on activity, negative = cell killing: on the % scale 0 is the no-effect control and ±100 the full control effect
Outline: (§3)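 Primary testing used CD133+ neurospheres from four GBM patients, seven concentrations, 48 h exposure and ATP-based viability; confirmation added three slower-growing patient lines.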

astro = assay: as above; conditions: viability, ATP luminescence, 48 h; series mostly up to 45.9 µM
Outline: as §3

Hek293T = assay: Primary qHTS to identify gynecologic anti-cancer compounds using libraries of approved drugs and bioactive compounds (AID 1345084); conditions: Gynecologic cancer cell panel viability, ATPlite luminescence, 48 h, control line for the selectivity index; series mostly up to 57.5 µM; further: nearly all actives have a fitted effect of over 55% in size; further: potency means the concentration at half of the fitted maximal effect
Outline: as §2

[2] = molecular target: Nuclear receptor subfamily 1 group I member 2 (Rattus norvegicus) (UniProt Q9R1A7); assay: qHTS assay for small molecule activators of the rat pregnane X receptor (rPXR) signaling pathway (AID 651751; call rule not given here; further: 0% is about no effect); conditions: rPXR reporter cells, luciferase (One-Glo), 24 h
Chain of Nuclear receptor subfamily 1 group I member 2 (Rattus norvegicus) (Q9R1A7 whole entry, looked up): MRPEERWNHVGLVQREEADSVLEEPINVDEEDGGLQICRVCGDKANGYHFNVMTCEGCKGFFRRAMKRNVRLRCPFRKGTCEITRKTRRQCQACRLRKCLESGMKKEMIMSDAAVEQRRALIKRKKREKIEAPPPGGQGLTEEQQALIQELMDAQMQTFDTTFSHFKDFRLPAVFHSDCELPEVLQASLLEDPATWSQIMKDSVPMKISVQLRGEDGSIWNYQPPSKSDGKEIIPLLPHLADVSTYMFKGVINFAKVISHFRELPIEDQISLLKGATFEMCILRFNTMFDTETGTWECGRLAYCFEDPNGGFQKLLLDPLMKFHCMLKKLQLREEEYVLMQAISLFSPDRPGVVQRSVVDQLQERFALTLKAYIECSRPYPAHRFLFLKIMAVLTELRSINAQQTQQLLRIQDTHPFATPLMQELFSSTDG

[3] = at 45.9 µM (top of the series), tumour line B
[4] = at 46.1 µM (top of the series), tumour line C
[5] = at 45.9 µM (top of the series), tumour line D
[6] = at 46 µM (top of the series), tumour line A

CN(C)CCN(Cc1ccccc1)c1ccccn1
inactive: Potency (MKL-2) | Potency (UISO) | Potency (WaGa) | Potency (C33A) | Potency (CAOV3) | Potency (CASKI) | Potency (Es-2) | Potency (HeLa) | Potency (JEG-3) | Potency (OV90) | Potency (PA-1) | Potency (SKOV3) | Potency (Tov-21-G) | Potency (Tov112D) | activity, negative = cell killing [1, 3] -8.05% | activity, negative = cell killing [1, 4] -4.16% | Potency (astro)
active: Potency ([1]; tumour line A) 5.62 µM

Nc1ccc(S(=O)(=O)Nc2nccs2)cc1
inactive: Potency (MKL-2) | Potency (UISO) | Potency (WaGa) | Potency (C33A) | Potency (CAOV3) | Potency (CASKI) | Potency (Es-2) | Potency (HeLa) | Potency (Hek293T) | Potency (JEG-3) | Potency (OV90) | Potency (PA-1) | Potency (Tov-21-G) | Potency (Tov112D) | activity, negative = cell killing [1, 3] -4.74% | activity, negative = cell killing [1, 5] -5.75% | activity, negative = cell killing [1, 6] -21.1% | activity, negative = cell killing [1, 4] -7.84% | Potency (astro) | max response [2] -1.7%

CC1=C(C/C=C(\C)CCC[C@H](C)CCC[C@H](C)CCCC(C)C)C(=O)c2ccccc2C1=O
inactive: Potency (MKL-2) | Potency (UISO) | Potency (WaGa) | Potency (C33A) | Potency (CASKI) | Potency (Es-2) | Potency (HeLa) | Potency (Hek293T) | Potency (JEG-3) | Potency (OV90) | Potency (PA-1) | Potency (SKOV3) | Potency (Tov-21-G) | Potency (Tov112D) | activity, negative = cell killing [1, 4] -10.9%
active: Potency ([1]; tumour line A) 11.2 µM

O=C(O)c1ccccc1-c1ccc(C(F)(F)F)cc1
inactive: Potency (MKL-2) | Potency (UISO) | Potency (WaGa) | Potency (C33A) | Potency (CASKI) | Potency (Es-2) | Potency (HeLa) | Potency (Hek293T) | Potency (JEG-3) | Potency (OV90) | Potency (PA-1) | Potency (SKOV3) | Potency (Tov-21-G) | Potency (Tov112D) | Potency (astro)

NC(=O)N/N=C/c1ccc([N+](=O)[O-])o1
39.8 µM (active) and inactive: Potency (Tov-21-G)
inactive: Potency (UISO) | Potency (C33A) | Potency (CASKI) | Potency (Hek293T) | Potency (OV90) | Potency (PA-1) | Potency (Tov112D) | activity, negative = cell killing [1, 3] 2.52% | activity, negative = cell killing [1, 5] -11.8% | activity, negative = cell killing [1, 6] -13.9% | activity, negative = cell killing [1, 4] 14.2% | Potency (astro) | max response [2] -8.95% and -7.82%
active: Potency (MKL-2) 15.4 µM | Potency (WaGa) 38.6 µM | Potency (HeLa) 31.6 µM
14.1 µM (active) and inactive: Potency (SKOV3)
31.6 µM (active) and inactive: Potency (Es-2)

CS(=O)(=O)c1ccc([C@@H](O)[C@@H](CF)NC(=O)C(Cl)Cl)cc1
inactive: Potency (MKL-2) | Potency (UISO) | Potency (WaGa) | Potency (C33A) | Potency (CASKI) | Potency (Es-2) | Potency (HeLa) | Potency (Hek293T) | Potency (JEG-3) | Potency (OV90) | Potency (PA-1) | Potency (SKOV3) | Potency (Tov112D) | activity, negative = cell killing ([1]; at 20 µM (top of the series), tumour line C) -23.2% | activity, negative = cell killing ([1]; at 21.2 µM (top of the series), tumour line B) -19.6% | activity, negative = cell killing ([1]; at 21.2 µM (top of the series), tumour line D) -7.33% | Potency (astro)

CC(C(O)c1ccc(O)cc1)N1CCC(Cc2ccccc2)CC1 (stereo not given)
active: Potency ([1]; tumour line A) 2.82 µM | Potency ([1]; tumour line B) 35.5 µM | Potency ([1]; tumour line D) 12.6 µM
inactive: Potency (MKL-2) | Potency (UISO) | Potency (WaGa) | Potency (C33A) | Potency (CASKI) | Potency (Es-2) | Potency (HeLa) | Potency (Hek293T) | Potency (JEG-3) | Potency (PA-1) | Potency (SKOV3) | Potency (Tov-21-G) | Potency (Tov112D) | activity, negative = cell killing [1, 4] -15.9% | Potency (astro)

NC(=O)NNc1ccccc1
inactive: Potency (MKL-2) | Potency (UISO) | Potency (WaGa) | Potency (C33A) | Potency (CASKI) | Potency (Es-2) | Potency (HeLa) | Potency (Hek293T) | Potency (JEG-3) | Potency (OV90) | Potency (PA-1) | Potency (SKOV3) | Potency (Tov-21-G) | Potency (Tov112D) | activity, negative = cell killing [1, 3] -9.66% and -3.84% | activity, negative = cell killing [1, 5] -10.5% and 5.37% | activity, negative = cell killing [1, 6] -34.9% | activity, negative = cell killing [1, 4] -25.2% and -16.9% | Potency (astro)

CC1(C)CO[C@@H](CC(=O)O)CN1
inactive: Potency (MKL-2) | Potency (UISO) | Potency (WaGa) | Potency (C33A) | Potency (CAOV3) | Potency (CASKI) | Potency (Es-2) | Potency (HeLa) | Potency (JEG-3) | Potency (OV90) | Potency (PA-1) | Potency (SKOV3) | Potency (Tov-21-G) | Potency (Tov112D) | activity, negative = cell killing [1, 3] -8.88% | activity, negative = cell killing [1, 5] -5.5% | activity, negative = cell killing [1, 6] -28.2% | activity, negative = cell killing [1, 4] -15.1% | Potency (astro)

O=c1cc[nH]c(=S)[nH]1
inactive: Potency (MKL-2) | Potency (UISO) | Potency (WaGa) | Potency (C33A) | Potency (CASKI) | Potency (Es-2) | Potency (HeLa) | Potency (Hek293T) | Potency (JEG-3) | Potency (OV90) | Potency (PA-1) | Potency (SKOV3) | Potency (Tov-21-G) | Potency (Tov112D) | activity, negative = cell killing [1, 3] -6.45% | activity, negative = cell killing [1, 5] -10.9% | activity, negative = cell killing [1, 4] -27.1% | Potency (astro)

Oc1ccc(C(O)CNCCCCCCNCC(O)c2ccc(O)c(O)c2)cc1O (stereo not given)
inactive: Potency (MKL-2) | Potency (UISO) | Potency (WaGa) | Potency (C33A) | Potency (CASKI) | Potency (Es-2) | Potency (HeLa) | Potency (Hek293T) | Potency (JEG-3) | Potency (OV90) | Potency (PA-1) | Potency (SKOV3) | Potency (Tov-21-G) | Potency (Tov112D) | activity, negative = cell killing [1, 3] -10.1% | activity, negative = cell killing [1, 5] -27.7%

O=C1NC(=O)[C@@]2(CCOc3ccc(F)cc32)N1
inactive: Potency (MKL-2) | Potency (UISO) | Potency (WaGa) | Potency (C33A) | Potency (CASKI) | Potency (Es-2) | Potency (HeLa) | Potency (Hek293T) | Potency (JEG-3) | Potency (OV90) | Potency (PA-1) | Potency (SKOV3) | Potency (Tov-21-G) | Potency (Tov112D) | Potency (astro)

From PubChem BioAssay (NCATS)
